# Measurements taken from the supplement of paper PMC8728848.
# The full list was thinned out, with the strongest signals kept by preference.
# B1: Actd5 (Actinidia), P84527 (protein)
# chain: ISSCNGPCRDLNDCDGQLICIKGKCNDDPQVGTHICRGTTHSHQPGGCKPSGTLTCRGKSYPTYDCSPPVTSSTPAKLTNNDFSEGGDDGGPSECDESYHNNNERIVALSTGWYNGGSRCGKMIRITASNGKSVSAKVVDECDSRHGCDKEHAGQPPCRNNIVDGSNAVWSALGLDKNVGVVDITWSMA
# How the values were obtained:
# Assay in all cases: glycan array binding signal (z-score within array); higher = stronger binding
# Details in all cases: glycan notation: IUPAC condensed, linker removed
# [1] = target: GlcA3S(b1-3)Gal(b1-4)GlcNAc(b1-2)Man
# Outline: (§1)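 The binding signal is a Z-score computed within each array. Data were drawn from 3228 arrays in the Consortium for Functional Glycomics database, restricted to those with a known protein sequence. Scores were averaged over arrays of the same protein sequence at different concentrations or buffers, and over linkers, and negative values can be taken as non-binding.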
# [2] = target: GlcA3S(b1-3)Gal(b1-4)GlcNAc(b1-3)Gal(b1-4)Glc
# Outline: as §1
# [3] = target: GlcNAc(b1-2)[GlcNAc(b1-4)]Man(a1-3)[GlcNAc(b1-4)][GlcNAc(b1-2)Man(a1-6)]Man(b1-4)GlcNAc(b1-4)GlcNAc
# Outline: as §1
# [4] = target: GlcNAc(b1-3)Gal(b1-4)GlcNAc(b1-3)Gal(b1-4)GlcNAc(b1-2)Man(a1-3)[GlcNAc(b1-3)Gal(b1-4)GlcNAc(b1-3)Gal(b1-4)GlcNAc(b1-2)Man(a1-6)]Man(b1-4)GlcNAc(b1-4)[Fuc(a1-6)]GlcNAc
# Outline: as §1
# [5] = target: GlcNAc(b1-3)Gal(b1-4)GlcNAc(b1-6)[Gal(b1-3)]GalNAc
# Outline: as §1
# [6] = target: GlcNAc(b1-3)Gal(b1-4)GlcNAc(b1-6)[GlcNAc(b1-3)]Gal(b1-4)GlcNAc
# Outline: as §1
# [7] = target: Man(a1-2)Man(a1-2)Man(a1-3)Man
# Outline: as §1
# [8] = target: Man(a1-2)Man(a1-2)Man(a1-6)[Man(a1-3)]Man
# Outline: as §1
# [9] = target: Man(a1-2)Man(a1-3)[Man(a1-2)Man(a1-6)]Man(a1-6)[Man(a1-2)Man(a1-2)Man(a1-3)]Man(b1-4)GlcNAc(b1-4)GlcNAc
# Outline: as §1
# [10] = target: Man(a1-2)Man(a1-6)[Man(a1-3)]Man(a1-6)[Man(a1-2)Man(a1-2)Man(a1-3)]Man
# Outline: as §1
# [11] = target: Man(a1-3)[Man(a1-6)]Man(a1-6)[Man(a1-2)Man(a1-3)]Man(b1-4)GlcNAc(b1-4)GlcNAc
# Outline: as §1
# [12] = target: Neu5Ac(a2-3)Gal(b1-3)GlcNAc(b1-3)GalNAc
# Outline: as §1
# [13] = target: Neu5Ac(a2-3)Gal(b1-3)[GlcNAc(b1-6)]GalNAc
# Outline: as §1
# [14] = target: Neu5Ac(a2-3)Gal(b1-4)GlcNAc(b1-2)Man(a1-3)[Neu5Ac(a2-3)Gal(b1-4)GlcNAc(b1-2)Man(a1-6)]Man(b1-4)GlcNAc(b1-4)[Fuc(a1-6)]GlcNAc
# Outline: as §1
# [15] = target: Neu5Ac(a2-3)Gal(b1-4)GlcNAc(b1-2)[Neu5Ac(a2-3)Gal(b1-4)GlcNAc(b1-4)]Man(a1-3)[GlcNAc(b1-4)][Neu5Ac(a2-3)Gal(b1-4)GlcNAc(b1-2)[Neu5Ac(a2-3)Gal(b1-4)GlcNAc(b1-6)]Man(a1-6)]Man(b1-4)GlcNAc(b1-4)GlcNAc
# Outline: as §1
# [16] = target: Neu5Ac(a2-3)Gal(b1-4)GlcNAc(b1-3)Gal(b1-4)GlcNAc(b1-3)Gal(b1-4)GlcNAc(b1-2)Man(a1-3)[Neu5Ac(a2-3)Gal(b1-4)GlcNAc(b1-3)Gal(b1-4)GlcNAc(b1-3)Gal(b1-4)GlcNAc(b1-2)Man(a1-6)]GalNAc
# Outline: as §1
# [17] = target: Neu5Ac(a2-3)Gal(b1-4)GlcNAc(b1-3)Gal(b1-4)GlcNAc(b1-3)GalNAc
# Outline: as §1
# [18] = target: Neu5Ac(a2-3)Gal(b1-4)GlcNAc(b1-3)GalNAc
# Outline: as §1
# [19] = target: Neu5Ac(a2-3)Gal(b1-4)[Fuc(a1-3)]GlcNAc
# Outline: as §1
# [20] = target: Neu5Ac(a2-3)Gal(b1-4)[Fuc(a1-3)]GlcNAc(b1-3)Gal(b1-4)GlcNAc
# Outline: as §1
# [21] = target: Neu5Ac(a2-3)Gal(b1-4)[Fuc(a1-3)]GlcNAc(b1-6)[Gal(b1-3)]GalNAc
# Outline: as §1
# [22] = target: Neu5Ac(a2-3)Gal(b1-4)[Fuc(a1-3)]GlcNAc(b1-6)[Neu5Ac(a2-3)Gal(b1-3)]GalNAc
# Outline: as §1
# [23] = target: Neu5Ac(a2-3)Gal(b1-4)[Fuc(a1-3)]GlcNAc6S
# Outline: as §1
# [24] = target: Neu5Ac(a2-3)[GalNAc(b1-4)]Gal(b1-4)GlcNAc(b1-3)GalNAc
# Outline: as §1
# [25] = target: Neu5Ac(a2-6)Gal(b1-4)GlcNAc(b1-2)Man(a1-3)Man(b1-4)GlcNAc(b1-4)GlcNAc
# Outline: as §1
# [26] = target: Neu5Ac(a2-6)Gal(b1-4)GlcNAc(b1-2)Man(a1-3)[Gal(b1-4)GlcNAc(b1-2)Man(a1-6)]Man(b1-4)GlcNAc(b1-4)GlcNAc
# Outline: as §1
# [27] = target: Neu5Ac(a2-6)Gal(b1-4)GlcNAc(b1-2)Man(a1-3)[GlcNAc(b1-2)Man(a1-6)]Man(b1-4)GlcNAc(b1-4)GlcNAc
# Outline: as §1
# [28] = target: Neu5Ac(a2-6)Gal(b1-4)GlcNAc(b1-2)Man(a1-6)[GlcNAc(b1-2)Man(a1-3)]Man(b1-4)GlcNAc(b1-4)GlcNAc
# Outline: as §1
# [29] = target: Neu5Ac(a2-6)Gal(b1-4)GlcNAc(b1-3)Gal(b1-4)GlcNAc(b1-3)Gal(b1-4)GlcNAc(b1-2)Man(a1-3)[Neu5Ac(a2-6)Gal(b1-4)GlcNAc(b1-3)Gal(b1-4)GlcNAc(b1-3)Gal(b1-4)GlcNAc(b1-2)Man(a1-6)]GalNAc
# Outline: as §1
# [30] = target: Neu5Ac(a2-8)Neu5Ac(a2-3)[GalNAc(b1-4)]Gal(b1-4)Glc
# Outline: as §1
# Neu5Gc(a2-3)Gal(b1-4)Glc = target: Neu5Gc(a2-3)Gal(b1-4)Glc
# Outline: as §1
binder,measurement,setting,value
B1,glycan array binding signal (z-score),[1],-0.597
same,glycan array binding signal (z-score),[2],-0.788
same,glycan array binding signal (z-score),[3],-0.558
same,glycan array binding signal (z-score),[4],3.06
same,glycan array binding signal (z-score),[5],-0.776
same,glycan array binding signal (z-score),[6],0.458
same,glycan array binding signal (z-score),[7],0.687
same,glycan array binding signal (z-score),[8],6.66
same,glycan array binding signal (z-score),[9],4.17
same,glycan array binding signal (z-score),[10],3.42
same,glycan array binding signal (z-score),[11],5.03
same,glycan array binding signal (z-score),[12],-0.064
same,glycan array binding signal (z-score),[13],-0.32
same,glycan array binding signal (z-score),[14],-0.173
same,glycan array binding signal (z-score),[15],-0.296
same,glycan array binding signal (z-score),[16],5.66
same,glycan array binding signal (z-score),[17],-0.279
same,glycan array binding signal (z-score),[18],0.374
same,glycan array binding signal (z-score),[19],-0.42
same,glycan array binding signal (z-score),[20],0.65
same,glycan array binding signal (z-score),[21],1.5
same,glycan array binding signal (z-score),[22],-0.33
same,glycan array binding signal (z-score),[23],-0.958
same,glycan array binding signal (z-score),[24],0.22
same,glycan array binding signal (z-score),[25],-0.071
same,glycan array binding signal (z-score),[26],-0.093
same,glycan array binding signal (z-score),[27],-0.252
same,glycan array binding signal (z-score),[28],-0.496
same,glycan array binding signal (z-score),[29],3.79
same,glycan array binding signal (z-score),[30],-0.363
same,glycan array binding signal (z-score),Neu5Gc(a2-3)Gal(b1-4)Glc,0.046
